# Experimental data taken from the supplement of paper PMC10037445.
# Whole data set: some 2,900 compounds, median “NF-kB SEAP reporter activity, fold change vs agonist alone” near 0.99, cut for the highest 2% near 2.6. The full list was thinned out, with the highest values kept by preference.
# What was measured:
# RAW-Dual [1] = test: NF-kB SEAP reporter activity, fold change vs agonist alone; cytotoxicity flag (confluency mask): cytotoxic (confluency <70% of control); higher = enhanced NF-kB activity
# In short: (§1)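 RAW-Dual macrophages (50,000 cells/well in DMEM, 384-well plates) received 50 nL of library stock by pin tool, then a PRR agonist 1 h later, and were kept at 37 °C, 5% CO2. After 20 hours, supernatant was read for IRF by QuantiLuc luminescence and for NF-κB by QuantiBlue absorbance at 620 nm. Reporter activity is fold change over agonist-alone wells. Cytotoxic wells had IncuCyte confluency below 70% of agonist controls in both mask sets.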
# RAW-Dual [2] = test: NF-kB SEAP reporter activity, fold change vs agonist alone; cytotoxicity flag (confluency mask): not cytotoxic; higher = enhanced NF-kB activity
# In short: as §1
# RAW-Dual [3] = test: NF-kB SEAP reporter activity, fold change vs agonist alone; higher = enhanced NF-kB activity
# In short: as §1
# [4] = agonist: ODN 1826 (TLR9) 0.5 ug/mL
# [5] = agonist: Pam2CSK4 (TLR2/6) 0.1 ug/mL
# [6] = agonist: Pam3CSK4 (TLR2/1) 0.1 ug/mL
# [7] = library stock concentration (final ~1000-fold dilution): 10 mM, cytotoxicity flag (confluency mask): not cytotoxic, agonist: Imiquimod (TLR7) […]
# [8] = library stock concentration (final ~1000-fold dilution): 10 mM, cytotoxicity flag (confluency mask): not cytotoxic, agonist: MPLA (TLR4) […]
structure (smiles),measurement,setting,value
CN1CCN(Cc2ccc(Nc3ncc(Cl)c(Nc4ccccc4S(=O)(=O)N(C)C)n3)cc2)CC1 (library stock concentration (final ~1000-fold dilution): 2 mM),NF-kB SEAP reporter activity,RAW-Dual [1]; agonist: LPS (TLR4) 0.1 ug/mL,0.331
same,NF-kB SEAP reporter activity,RAW-Dual [1]; [4],1.3
same,NF-kB SEAP reporter activity,RAW-Dual [1]; [5],0.245
same,NF-kB SEAP reporter activity,RAW-Dual [1]; [6],1.08
CN1C(=O)c2sccc2N(C)c2nc(Nc3ccc(S(N)(=O)=O)cc3)ncc21 (library stock concentration (final ~1000-fold dilution): 10 mM),NF-kB SEAP reporter activity,RAW-Dual [2]; agonist: LPS (TLR4) 0.1 ug/mL,5.75
same,NF-kB SEAP reporter activity,RAW-Dual [2]; [4],3.02
same,NF-kB SEAP reporter activity,RAW-Dual [2]; [5],1.22
same,NF-kB SEAP reporter activity,RAW-Dual [2]; [6],2.56
CN1CCN(Cc2ccc(Nc3ncc(Cl)c(Nc4ccccc4S(=O)(=O)N(C)C)n3)cc2)CC1,NF-kB SEAP reporter activity,"RAW-Dual [3]; library stock concentration (final ~1000-fold dilution): 2 mM, cytotoxicity flag (confluency mask): cytotoxic (confluency <70% of control), agonist: Imiquimod (TLR7) […]",1.37
same,NF-kB SEAP reporter activity,"RAW-Dual [3]; library stock concentration (final ~1000-fold dilution): 2 mM, cytotoxicity flag (confluency mask): cytotoxic (confluency <70% of control), agonist: MPLA (TLR4) […]",0.961
COC(=O)c1ccc(O)c(O)c1,NF-kB SEAP reporter activity,RAW-Dual [3]; [7],0.731
same,NF-kB SEAP reporter activity,RAW-Dual [3]; [8],1.17
COC(=O)c1ccc(O)c(O)c1 (library stock concentration (final ~1000-fold dilution): 10 mM),NF-kB SEAP reporter activity,RAW-Dual [2]; agonist: LPS (TLR4) 0.1 ug/mL,0.81
same,NF-kB SEAP reporter activity,RAW-Dual [2]; [4],0.654
same,NF-kB SEAP reporter activity,RAW-Dual [2]; [5],0.603
same,NF-kB SEAP reporter activity,RAW-Dual [2]; [6],0.553
Cn1cc(C2=C(c3cccc(N)c3)C(=O)NC2=O)c2ccccc21 (library stock concentration (final ~1000-fold dilution): 10 mM),NF-kB SEAP reporter activity,RAW-Dual [2]; agonist: LPS (TLR4) 0.1 ug/mL,1.83
same,NF-kB SEAP reporter activity,RAW-Dual [2]; [4],2.18
same,NF-kB SEAP reporter activity,RAW-Dual [2]; [5],1.59
same,NF-kB SEAP reporter activity,RAW-Dual [2]; [6],2.2
Cn1cc(C2=C(c3ccc(Cl)cc3Cl)C(=O)NC2=O)c2ccccc21 (library stock concentration (final ~1000-fold dilution): 10 mM),NF-kB SEAP reporter activity,RAW-Dual [2]; agonist: LPS (TLR4) 0.1 ug/mL,3.23
same,NF-kB SEAP reporter activity,RAW-Dual [2]; [4],2.04
same,NF-kB SEAP reporter activity,RAW-Dual [2]; [5],1.49
same,NF-kB SEAP reporter activity,RAW-Dual [2]; [6],2.34
Cn1cc(C2=C(c3ccc(Cl)cc3Cl)C(=O)NC2=O)c2ccccc21,NF-kB SEAP reporter activity,RAW-Dual [3]; [7],1.58
same,NF-kB SEAP reporter activity,RAW-Dual [3]; [8],1.99
CS(=O)(=O)O.Cn1cc(C2=C(c3cn(CCCSC(=N)N)c4ccccc34)C(=O)NC2=O)c2ccccc21,NF-kB SEAP reporter activity,"RAW-Dual [3]; library stock concentration (final ~1000-fold dilution): 10 mM, cytotoxicity flag (confluency mask): cytotoxic (confluency <70% of control), agonist: Imiquimod (TLR7) […]",0.13
same,NF-kB SEAP reporter activity,"RAW-Dual [3]; library stock concentration (final ~1000-fold dilution): 10 mM, cytotoxicity flag (confluency mask): cytotoxic (confluency <70% of control), agonist: MPLA (TLR4) […]",0.222
CS(=O)(=O)O.Cn1cc(C2=C(c3cn(CCCSC(=N)N)c4ccccc34)C(=O)NC2=O)c2ccccc21 (library stock concentration (final ~1000-fold dilution): 10 mM),NF-kB SEAP reporter activity,RAW-Dual [1]; agonist: LPS (TLR4) 0.1 ug/mL,0.173
same,NF-kB SEAP reporter activity,RAW-Dual [1]; [4],0.185
same,NF-kB SEAP reporter activity,RAW-Dual [1]; [5],0.0599
same,NF-kB SEAP reporter activity,RAW-Dual [1]; [6],0.138
Cn1cc(C2=C(c3cccc(N)c3)C(=O)NC2=O)c2ccccc21,NF-kB SEAP reporter activity,RAW-Dual [3]; [7],1.55
same,NF-kB SEAP reporter activity,RAW-Dual [3]; [8],1.7
COc1cc2c3cc1Oc1c(OC)c(OC)cc4c1C(Cc1ccc(O)c(c1)Oc1ccc(cc1)CC3N(C)CC2)N(C)CC4.Cl.Cl (stereo not given) (library stock concentration (final ~1000-fold dilution): 10 mM),NF-kB SEAP reporter activity,RAW-Dual [2]; agonist: LPS (TLR4) 0.1 ug/mL,1.44
same,NF-kB SEAP reporter activity,RAW-Dual [2]; [4],0.2
same,NF-kB SEAP reporter activity,RAW-Dual [2]; [5],1.08
same,NF-kB SEAP reporter activity,RAW-Dual [2]; [6],1.19
COc1cc2c3cc1Oc1c(OC)c(OC)cc4c1C(Cc1ccc(O)c(c1)Oc1ccc(cc1)CC3N(C)CC2)N(C)CC4.Cl.Cl (stereo not given),NF-kB SEAP reporter activity,RAW-Dual [3]; [7],0.379
same,NF-kB SEAP reporter activity,RAW-Dual [3]; [8],1.37
